# Records with an inconclusive call do not appear. Entries that show only a call come without a potency. Active and inactive are the calls of the source. The call rests on the fitted dose curve; in most records, active means well fitted cell-killing curve with a large enough effect; inconclusive means small, poorly fitted or top-dose-only effect, or effect the other way; inactive means flat fitted curve, though single readings scatter.
# Tested on: CAOV3
# Test: Primary qHTS to identify gynecologic anti-cancer compounds using libraries of approved drugs and bioactive compounds (AID 1345084); further: nearly all actives have a fitted effect of over 55% in size
# Details: Gynecologic cancer cell panel viability, ATPlite luminescence, 48 h; series mostly up to 57.5 µM
# Text: National Center for Advancing Translational Sciences [NCATS] Assay Overview: Chemotherapeutic drug responses vary from cancer to cancer and from patient to patient. These variations could be caused by a number of factors including patient genomic background, tumor mutations, tumor heterogeneity, and aspects of drug treatment. Chemotherapeutic drug resistance is also a common issue and can lead to ineffective treatment and patient death. Here we have profiled the cell killing effects of thousands of compounds to characterize the responses in three gynecological cancers, identify cancer-selective compounds, and understand the diversity of responses to these compounds from pan-cancer suppressors to single cell line selective compounds. In this assay, we screened a 7,914 compound drug library that included approved drug and bioactive compounds in six ovarian, three cervical, and […] placental cancer cell lines using the ATPlite assay for cell viability. […] The cervical cancer cell lines included HeLa, Ca Ski, and C-33 A. The placental cancer cell lines included JEG-3. HEK 293T cells were used as the control cell line to determine the selectivity index. ATPlite is a luminescence based assay reliant on the conversion of a luciferase substrate to light in the presence of ATP. As a cytotoxic compound will suppress growth and decrease the number of cells, the concentration of ATP will decrease, and less light signal will be detected in the well.
# Assay Protocol Summary: 1,000 cells in 4 uL of media were dispensed into white, solid bottom 1536-well plates using a Multidrop Combi (Thermo Scientific). The Assay plates were incubated for 16 hours at 37 C with 5% CO2 in assay plates, followed by the addition of 23 nL of DMSO or drug dissolved in DMSO. Each compound was assayed in five concentrations (0.092, 0.46, 2.3, 11.5, and 57.5 uM), using the automated Wako 1536 Pin Tool workstation and incubated at 37 C with 5% CO2 48 hours. 4 uL of ATPlite, the ATP monitoring reagent, was then added to the each well of the assay plates using the Multidrop Combi reagent dispenser followed by incubation for 15 minutes at room temperature. The resulting luminescence was measured using the ViewLux plate reader.
# Potency means the concentration at half of the fitted maximal effect.
row,Compound,Potency
1,C[C@H]1[C@@H](OC(=O)CCC(=O)O)O[C@@H]2O[C@@]3(C)CC[C@@H]4[C@H](C)CC[C@@H]1[C@@]24OO3,inactive
2,N[C@H]1CN(c2c(F)cc3c(=O)c(C(=O)O)cn(C4C[C@@H]4F)c3c2Cl)CC12CC2 (stereo partly drawn),inactive
3,C[N+]1(C)[C@@H]2C[C@@H](OC(=O)C(O)(c3cccs3)c3cccs3)C[C@H]1[C@@H]1O[C@@H]12,inactive
4,O=C(O)c1ccc(Nc2ncc3c(n2)-c2ccc(Cl)cc2C(c2c(F)cccc2F)=NC3)cc1,inactive
5,CCN(CC)Cc1ccc2cc(COC(=O)Nc3ccc(C(=O)NO)cc3)ccc2c1,7.94 µM (active)
6,CCOC(=O)[C@@H](N)Cc1ccc(-c2cc(O[C@H](c3ccc(Cl)cc3-n3ccc(C)n3)C(F)(F)F)nc(N)n2)cc1,inactive
7,Cc1cn([C@@H]2O[C@H](CO)[C@@H](O)[C@H]2F)c(=O)[nH]c1=O,inactive
8,CC(O)(C#Cc1ccc2c(c1)N(c1nc(N)ncc1Cl)CC2)c1nccs1 (stereo not drawn),inactive
9,CC1=C(C(=O)Nc2cc3cn[nH]c3cc2F)C(c2ccc(Cl)cc2F)N=C(c2ccnc(Cl)c2)N1 (stereo not drawn),inactive
10,Cc1ccc(-n2[nH]c(C)c(N=Nc3cccc(-c4cccc(C(=O)O)c4)c3O)c2=O)cc1C,inactive
11,CN1CCc2c(c3ccccc3n2Cc2ccc(C(=O)NO)cc2)C1,inactive
12,FC(F)(F)c1ccc(Nc2nc3ccc(Oc4ccnc(-c5ncc(C(F)(F)F)[nH]5)c4)cc3[nH]2)cc1,inactive
13,Cc1cnc(Nc2ccc(CN3CCOCC3)cc2)nc1Nc1cccc(S(=O)(=O)NC(C)(C)C)c1,7.94 µM (active)
14,CCC[C@H]1C[C@H](C(=O)N[C@@H]([C@@H]2O[C@@H](SC)[C@@H](O)[C@@H](O)[C@@H]2O)[C@H](C)Cl)N(C)C1,inactive
15,c1ccc2c(Oc3nc(Nc4ccc(N5CCOCC5)cc4)c4ncn(C5CCCCC5)c4n3)cccc2c1,inactive
16,Nc1ccn(C2CO[C@H](CO)O2)c(=O)n1 (stereo partly drawn),inactive
17,c1cncc(CN2CCC(n3ncc4c(N5CCOCC5)nc(-c5ccc6[nH]ccc6c5)nc43)CC2)c1,28.2 µM (active)

row,Compound,Potency
1,Oc1ccc([C@@H]2Oc3ccc(O)cc3[C@@H]3CCC[C@@H]32)cc1,inactive
2,Cn1cnc2c(F)c(Nc3ccc(Br)cc3F)c(C(=O)NOCCO)cc21,inactive
3,CC(C)n1cnc2c(NCCc3ccc(O)cc3)nc(-c3csc4ccccc34)nc21,inactive
4,C=CC(=O)Nc1ccc2ncnc(Nc3ccc(OCc4cccc(F)c4)c(Cl)c3)c2c1,35.5 µM (active)
5,COc1ccc(S(=O)(=O)Nc2cccnc2Nc2ccc(O)cc2)cc1,inactive
6,CCCCOc1ccc(C(=O)Nc2ccc(F)cc2F)cc1,inactive
7,Cc1coc2c1C(=O)C(=O)c1c-2ccc2c(C)cccc12,inactive
8,CN(C)CC(=O)N1CCC(c2ccc(NC(=O)c3ncc(C#N)[nH]3)c(C3=CCCCC3)c2)CC1,inactive
9,Cc1ccccc1C(=O)Nc1ccc(C(=O)N2CCCC(O)c3cc(Cl)ccc32)c(C)c1 (stereo not drawn),inactive
10,CC1(C)O[C@@H]2C[C@H]3[C@@H]4CCC5=CC(=O)C=C[C@]5(C)[C@@H]4[C@@H](O)C[C@]3(C)[C@]2(C(=O)CO)O1,inactive
11,O=C(Nc1cc2cc[nH]c2cn1)c1ccccc1,1.78 µM (active)
12,CC(C)C[C@H](NC(=O)[C@@H](NC(=O)c1cccc(-c2ccccc2)n1)[C@@H](C)O)B(O)O,0.282 µM (active)
13,C[C@H](O)[C@@H]1C(=O)N2C(C(=O)O)=C(S[C@@H]3CN[C@H](CNS(N)(=O)=O)C3)[C@@H](C)[C@@H]12,inactive
14,CS(=O)(=O)N1CCc2c(-c3cnc(N)nc3)nc(N3CCOCC3)nc21,inactive
15,O=C(Nc1ccc(Oc2ccnc3[nH]ccc23)c(F)c1)c1cccn(-c2ccc(F)cc2)c1=O,inactive
16,CCn1c(=O)c2c(nc(C=Cc3ccc(OC)c(OC)c3)n2C)n(CC)c1=O,inactive

# — PubChem BioAssay (NCATS)
